# From PubChem BioAssay
# An excerpt weighted towards active compounds, which were near 0.45% of everything screened.
# LGR2 inh – Drosophila LGR2 receptor signaling inhibition | HEK293 LGR2, CRE-luciferase, bursicon-stimulated, 4 h | 380,000 compounds, 0.35% hits | inhibition, % at 9.99 µM;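 active means drop in luminescence signal, shown as inhibition above about 50% in the replicate tests, limit read from the data, passing the limit was not always enough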;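 further: agonist challenge used bursicon conditioned medium at about half maximal strength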
# SRC3 inh – human NCOA3 inhibition. inhibition, % at 3.6 µM. 360,000 compounds, 0.17% hits. HEK293 GAL4-SRC3 luciferase reporter, luminescence;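 active means inhibition above a per-campaign cutoff, the mean of all compounds plus 3 SD, cut at about 60% in these data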;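 further: 0% = DMSO-treated cells and 100% = gossypol-treated cells at 36 µM; higher means less SRC3-driven luciferase light from the GAL4 reporter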
# SRC2 inh – human SRC2 (NCOA2) inhibition. HEK293 GAL4-SRC2 luciferase reporter, luminescence. inhibition, % at 9 µM. 370,000 compounds, 0.17% hits. AID 651957;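 active means inhibition above the mean inhibition of all tested compounds plus 3 SD, set per campaign, cut at about 52% in these data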;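 further: 0% = DMSO treated cells and 100% = cells given Gossypol at 36 µM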
# NR5A2 inv ag – suppresses constitutive activity of human LRH-1; O00482; HEK293T StAR-luciferase reporter, LRH-1 transfected, 24 h; inhibition, % at 3.6 µM; 360,000 compounds, 0.13% hits; AID 602396;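 active means inhibition above the mean inhibition of all tested compounds plus 3 SD, cut at about 73% in these data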;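 further: 0% = DMSO wells and 100% = reporter-only cells lacking LRH-1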
# NCOA1 inh – inhibitors of human steroid receptor coactivator 1 (SRC1). Q15788. HEK293 GAL4-SRC1 luciferase reporter, luminescence. inhibition, % at 3.6 µM. 360,000 compounds, 0.12% hits. AID 588354;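 active means inhibition above the campaign mean plus 3 SD, with each screening campaign given its own cutoff, cut at about 60% in these data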;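 further: 0% = DMSO treated cells and 100% = gossypol at 36 µM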
# * = called active by the depositor; . = no result shown.
SMILES,LGR2 inh,SRC3 inh,SRC2 inh,NR5A2 inv ag,NCOA1 inh
CCOC(=O)/C(=C\c1cccc(O)c1)c1nc2sc(C)c(C)c2c(=O)[nH]1,84*,29,14,5,19
COc1ccc(-c2coc3c(C(=O)Nc4ccc(OC)nc4)cccc23)c(C)c1,-10,-7,-1,1,-2
C[C@@H]1CN([C@@H](C)CO)C(=O)c2cc(C#Cc3cccnc3)cnc2O[C@H]1CN(C)Cc1ccc(F)cc1,-18,.,.,.,.
O=C1c2cccc(NCCNCCO)c2C(=O)c2cccc(NCCNCCO)c21,92*,41,-187,15,18
CC(O)CC(=O)OC[C@]12CC[C@H]3[C@@](C)(CC[C@H]4C(C)(C)CCC[C@]34C)[C@@H]1CC(C1=CC(=O)OC1O)O2 (stereo partly specified),.,58,42,78*,38
CS(=O)(=O)c1nc(-c2ccc(Br)cc2)cc(-c2ccccc2)c1C#N,.,11,7,-16,0
COc1cc(OC)c(-c2nc(-c3ccncc3)no2)cc1OC,5,-18,-13,10,-10
CO[C@H]1CN(C)C(=O)c2ccc(NS(=O)(=O)c3ccccc3F)cc2OC[C@H](C)NC[C@H]1C,-7,.,.,.,.
OCCN(CCO)c1cc2c3ccccc3ccc2c2ccccc12,85*,1,-34,26,-16
O=c1c2cccc3c2c(nn1CN1CCOCC1)-c1ccccc1-3,.,-13,.,-20,-7
O=C(O)c1cccc(N/N=C/c2cccs2)c1,100*,-25,-85,-154,-172
Cc1nc(Nc2nc(CSc3ccc(Cl)cc3)cc(=O)[nH]2)nc2ccccc12,-5,-2,-2,3,-16
CCCNC(=O)N1CC2(CCN(C(=O)COC)CC2)c2c(n(C)c3cc(OC)ccc23)[C@@H]1CO,0,.,.,.,.
Cc1cc(Br)c(OCc2ccc(C(=O)N/N=C/c3ccc[nH]3)cc2)c(Br)c1,32,76*,-41,91*,-10
COc1ccc(/C=C/C(=O)c2ccc([N+](=O)[O-])o2)cc1OC,99*,.,13,.,.
Nc1c(C(=O)Nc2cccc(C(=O)O)c2)sc2nc3c(cc12)CCCC3,76*,-94,-38,-154,-80
COc1ccc2c3c(n(C)c2c1)[C@@H](CO)N(C)CC31CCN(C(=O)Nc2c(C)noc2C)CC1,9,.,.,.,.
COc1ccc(/C=N/Nc2ncccc2[N+](=O)[O-])c(OC)c1,66*,-23,1,-78,-32
COc1ccc(-c2csc3ncnc(NCCCO)c23)cc1,16,59,20,24,67*
C[C@@H]1CN([C@H](C)CO)C(=O)Cc2cc(NC(=O)Nc3ccc(C(F)(F)F)cc3)ccc2O[C@@H]1CN(C)C(=O)Nc1ccc(F)cc1,-10,.,.,.,.
Cn1nnnc1Sc1ncnc2scc(-c3ccc(Br)cc3)c12,100*,20,49,23,8
Cc1ccccc1OCC(=O)Nc1cccc(C(=O)O)c1,101*,-50,-17,-98,-48
Cc1ccc(-c2nnc(SCC(=O)Nc3ccccc3F)o2)cc1,57*,9,62*,32,33
Cc1cc2cc(CN(Cc3ccco3)S(=O)(=O)c3c(C)ccc4nsnc34)c(=O)[nH]c2cc1C,.,27,5,10,3
COCC(=O)Nc1ccc2c(c1)OC[C@H](C)N(C(=O)NC(C)C)C[C@H](C)[C@@H](OC)CN(C)C2=O,21,.,.,.,.
SMILES,LGR2 inh,SRC3 inh,SRC2 inh,NR5A2 inv ag,NCOA1 inh
O=C(Cn1cc(/C=C\[N+](=O)[O-])c2ccccc21)Nc1ccccc1,67*,-8,1,3,-14
COCC(=O)Nc1ccc2c(c1)OC[C@@H](C)N(Cc1cncnc1)C[C@@H](C)[C@@H](OC)CN(C)C2=O,-1,.,.,.,.
O=C(NC1CCCCC1)c1n[nH]c2c1CCCCC2,91*,31,57*,23,25
Cn1c(-c2ccccc2)cc2onc(-c3ccccc3)c2c1=O,94*,-15,-22,-57,-8
CCC(=O)N1CCC2(CC1)CN(S(=O)(=O)c1ccccc1)[C@H](CO)c1[nH]c3cc(OC)ccc3c12,-15,.,.,.,.
C[C@@H]1CN([C@H](C)CO)C(=O)c2cc(NC(=O)C3CCCCC3)ccc2O[C@@H](C)CCCCO[C@@H]1CN(C)S(C)(=O)=O,1,.,.,.,.
C(=NN1CCCCCC1)c1ccc2ccccc2n1,98*,90*,84*,91*,88*
CC(NC(=O)CCc1nnc(-c2ccc(-c3ccccc3)cc2)o1)c1nccs1 (stereo unspecified),19,-10,67*,-47,-20
S=c1[nH]nc(C2CCCCC2)n1/N=C/c1ccncc1,21,69*,46,16,71*
NCCc1c(-c2ccccc2)n(-c2ccccc2)c2ccccc12,58*,21,-15,16,-13
COc1ccc2c3c([nH]c2c1)[C@@H](CO)N(S(C)(=O)=O)CC31CCN(C(=O)Cc2cccnc2)CC1,-1,.,.,.,.
COc1ccc2c3c([nH]c2c1)[C@H](CO)N(C(=O)c1ccncc1)CC31CN(C(=O)C2CCC2)C1,-8,.,.,.,.
C[C@@H]1CCCCO[C@@H](CN(C)C(=O)Nc2ccc(C(F)(F)F)cc2)[C@@H](C)CN([C@H](C)CO)C(=O)c2cc(NC(=O)c3ccncc3)ccc2O1,16,.,.,.,.
O=C(O)CCNc1ccc(NCCC(=O)O)c2c1C(=O)c1ccccc1C2=O,11,0,14,19,6
C[C@H](CO)N1C[C@H](C)[C@H](CN(C)Cc2cccc3c2OCCCO3)OCc2ccccc2-c2c(n(C)c3ccccc23)C1=O,-2,.,.,.,.
CNC[C@@H]1Oc2ncc(Br)cc2C(=O)N([C@@H](C)CO)C[C@@H]1C,0,.,.,.,.
O=C(N/N=C/c1ccc[nH]1)c1ccc(COc2cccc3cccnc23)cc1,22,69*,34,79*,36
O=C(Cc1ccccc1)N1CC2(C1)[C@H](c1ccccc1)[C@H](CO)N2C(=O)c1cccnc1,5,.,.,.,.
Cc1cccc(OCC(=O)Nc2cc(NC(=O)COc3cccc(C)c3C)cc(C(=O)O)c2)c1C,17,-10,-54,8,-23
Cc1ccc(-c2ccc3c(c2)O[C@@H](CN(C)Cc2ccccc2)[C@@H](C)CN([C@@H](C)CO)S3(=O)=O)cc1,-7,.,.,.,.
C[C@@H]1CCCCO[C@@H](CN(C)Cc2ccc3c(c2)OCO3)[C@H](C)CN([C@@H](C)CO)C(=O)c2cc(NC(=O)NC3CCCCC3)ccc2O1,3,.,.,.,.
Cc1ccc(NC(=O)Cn2cccc2C2=NC(c3ccccc3)CO2)cc1C (stereo unspecified),.,-3,100*,-16,10
CSc1ccccc1C(=O)Nc1nc2ccccc2[nH]1,-59,-87,-63,-97,-74
COc1ccc2c3c([nH]c2c1)[C@@H](CO)N(C(=O)c1ccccc1)CC31CN(C)C1,-6,.,.,.,.
NC1=C(Br)C(=O)c2ncccc2C1=O,101*,88*,75*,95*,83*
